Measured values published in ChEMBL document CHEMBL3988442, “University of Dundee, Small-Polar-MMV Screening Library” (2021).
The whole screen tested about 38,000 compounds, of which about 1,200 (3.2%) showed an effect of 50% or more. The median lay at about -58%. What follows is part of a selection rich in strong results, with near analogues and random picks from the rest.

Each compound was assayed on Plasmodium falciparum (assay: Calibr Malaria Delayed Death Assay SOP). Conditions: concentration 4.99e-06 (unit not given; other assays of the set use mol/L).
Assay type: functional, organism-based
Set-up: scale not given: in the data most compounds retested in dose-response had high values
With `CO[C@H]1CC[C@H]2[C@H]1OCCN2Cc1ccc(F)cc1.O=C(O)C(F)(F)F` the “Percent Effect” value was -88.16%.
`CCc1ccccc1CN1CCN(Cc2ncc[nH]2)[C@H]2CS(=O)(=O)C[C@H]21` was tested, and the “Percent Effect” value was -62.66%.
In the case of `O=C(NCc1cc2n(n1)CCCNC2)C1(c2ccccc2)CCCCC1`, the “Percent Effect” value is reported as 72.51%.
In the case of `Cc1ccc(CN2C[C@@H]3CCCO[C@@H]3[C@H](N(C)Cc3ccco3)C2)s1.O=C(O)C(F)(F)F.O=C(O)C(F)(F)F`, the “Percent Effect” value is reported as 73.4%.
In the case of `CN1[C@H](CN2CCCC2)C[C@@H]2CN(Cc3ccoc3)CC[C@@H]21.O=C(O)C(F)(F)F.O=C(O)C(F)(F)F.O=C(O)C(F)(F)F`, the “Percent Effect” value is reported as 57.43%.
In the case of `CC(=O)NCCOc1cccc(Br)c1`, the “Percent Effect” value is reported as -82.47%.
With `N#CCSCCCN1CCN(C(=O)c2ccccc2F)CC1` the “Percent Effect” value was -147%.
`CN(Cc1cnn(C)c1)C(=O)C1CCCN1Cc1ccccn1` (stereo not drawn) was tested, and the “Percent Effect” value was -66.14%.
In the case of `CC1CCN(CCCNS(=O)(=O)c2cc(F)cc(F)c2)CC1.Cl`, the “Percent Effect” value is reported as 61.9%.
In the case of `OC1(CN2CCCC2)CCCN(Cc2c[nH]c(CC3CCCC3)n2)C1` (stereo not drawn), the “Percent Effect” value is reported as 36.89%.
In the case of `Cc1nc(NC(=O)NCCCN2CCC(C(N)=O)CC2)sc1C`, the “Percent Effect” value is reported as -93.87%.
For `C[C@@H]1CN(Cc2cn(C)nc2-c2ccccc2F)C[C@H](C)O1`, the “Percent Effect” value was -119.2%.
For `CCC[C@H]1CN(c2nc(CO)cs2)C[C@@H]1NC(=O)C1CCC1`, the “Percent Effect” value was 1.552%.
`O=C1c2ccccc2C(=O)N1CC(O)Cn1nc(-c2cccs2)oc1=O` (stereo not drawn) was tested, and the “Percent Effect” value was 1.705%.
With `O=C(C(CNCc1ccco1)c1ccccc1)N1CCOCC1` (stereo not drawn) the “Percent Effect” value was -74.95%.
`Cn1cnc(S(=O)(=O)N2CC3(CCN(c4ccccc4)C3)C2)c1.O=C(O)C(F)(F)F` was tested, and the “Percent Effect” value was 1.109%.
For `COc1ccc(CNC(C)c2cccc(Br)c2)c(OC)c1OC.Cl` (stereo not drawn), the “Percent Effect” value was 66.18%.
With `CC(NCCCN1CCCC1=O)c1ccc(F)cc1N(C)C` (stereo not drawn) the “Percent Effect” value was -66.62%.
With `O=C(NC1CC2(CCN(CCO)CC2)c2ccccc21)c1ccncc1.O=C(O)C(F)(F)F.O=C(O)C(F)(F)F` (stereo not drawn) the “Percent Effect” value was -81.16%.
In the case of `O=C(NC1CCCCC1)c1cc(Br)cnc1N1CCCCC1`, the “Percent Effect” value is reported as -52.51%.
`CNc1nc(C)cc(NCc2cc(C)cc3c(C)c(C)[nH]c23)n1` was tested, and the “Percent Effect” value was 92.52%.
In the case of `Cc1nccn1Cc1nnc(C2CCCN(c3ncccc3F)C2)n1C` (stereo not drawn), the “Percent Effect” value is reported as -123.3%.
`CCn1cc(CNCC(c2ccc(Cl)cc2)n2cccn2)cn1` (stereo not drawn) was tested, and the “Percent Effect” value was 59.81%.
For `CCOC(=O)[C@H]1[C@@H](O)C(=O)N(C)C12CCN(C(=O)CC(C)(C)C)CC2`, the “Percent Effect” value was -173.1%.
`CC(C)C(=O)N1CCCC2(CCCN2Cc2cccnc2)C1` (stereo not drawn) was tested, and the “Percent Effect” value was -19.91%.
In the case of `CN1CCCCC1C(=O)N1CCN(c2ccccc2C#N)CC1` (stereo not drawn), the “Percent Effect” value is reported as 8.936%.
In the case of `CN(CCO)CC1COCCN1C(=O)C1(c2cccs2)CCCC1.O=CO` (stereo not drawn), the “Percent Effect” value is reported as 45.51%.
In the case of `Cn1cnc(S(=O)(=O)NCCC(O)c2ccc3c(c2)OCO3)c1` (stereo not drawn), the “Percent Effect” value is reported as -141.1%.
In the case of `O=C(Cc1ccccn1)N1CCc2ncnc(NC3CCC3)c2CC1.O=C(O)C(F)(F)F`, the “Percent Effect” value is reported as -99.33%.
With `CC/N=c1\nc(NCC)nc2n1C(O)(Nc1cc(Cl)ccc1Cl)CS2` (stereo not drawn) the “Percent Effect” value was -3.589%.
`Cc1ccc(S(=O)(=O)N2C[C@H](C3CC3)[C@@H](N)C2)cc1F` was tested, and the “Percent Effect” value was 14.36%.
For `N#Cc1ccc(CNC(=O)NC2CCN(c3ncccn3)CC2)cc1`, the “Percent Effect” value was -82.81%.
In the case of `Cc1cc(I)c2c(c1)C(=O)C(CN1CCCC1)(CN1CCCC1)CO2`, the “Percent Effect” value is reported as -91.39%.
For `Cc1cc(S(C)(=O)=O)c(C)c(S(=O)(=O)N2CCCCCC2)c1`, the “Percent Effect” value was -98.91%.
`CN1CCC(C(=O)N2CCCN(c3cccnn3)CC2)C1` (stereo not drawn) was tested, and the “Percent Effect” value was -4.513%.
With `CN(C)c1ncc2c(n1)CN(C1CCSCC1)C2=O` the “Percent Effect” value was -103.3%.
In the case of `CC(C)c1nc(N2CC(N3CCCCC3C)C2)c2cnn(C)c2n1` (stereo not drawn), the “Percent Effect” value is reported as -59.85%.
`CCc1c(C)sc2ncnc(N3C[C@H](O)[C@@H](N4CCCC4)C3)c12` was tested, and the “Percent Effect” value was 60.55%.
With `CN1[C@H](CN2CCCC2)C[C@@H]2CN(C(=O)Cc3cccs3)CC[C@@H]21.O=C(O)C(F)(F)F.O=C(O)C(F)(F)F` the “Percent Effect” value was -31.64%.
For `Cn1cc(CNCCc2cccnc2)c(-c2cccnc2)n1`, the “Percent Effect” value was -43.46%.
For `O=C(c1c[nH]c2ncccc12)N(Cc1ccco1)C1CCCC1`, the “Percent Effect” value was 86.68%.
For `COCCn1cnnc1CCNc1cc(C)nc2ccnn12`, the “Percent Effect” value was -117.5%.
In the case of `c1cncc(-c2nc3c(c(NCC4(c5ccncc5)CC4)n2)CCC3)c1`, the “Percent Effect” value is reported as -35.93%.
With `Cc1ccc(NC(=O)CN2CCOCC2)c(F)c1` the “Percent Effect” value was -28.6%.
With `O=C(NCCCn1cccn1)C1(c2cccc(Cl)c2)CC1` the “Percent Effect” value was -36.51%.
With `O=c1ccc2c(n1CC1CC1)CCN(c1ncccn1)CC2` the “Percent Effect” value was 5.282%.
With `Cc1cccc(OCC(O)CNCc2c(C)nn(C)c2N(C)C)c1` (stereo not drawn) the “Percent Effect” value was 22.52%.
For `CCCOc1ccccc1CN[C@@H]1CCC[C@H]1Cc1cc(C)no1.O=C(O)CC(O)(CC(=O)O)C(=O)O`, the “Percent Effect” value was 84.13%.
With `COC(=O)c1cccn1C1CCN(C(=O)c2ccc(C)cc2O)CC1` the “Percent Effect” value was -37.36%.
`COc1ccc(CN2CCC(C(N)=O)C2)c(Br)c1OC` (stereo not drawn) was tested, and the “Percent Effect” value was -101%.
For `CCOc1ccc(Br)cc1-c1cc(N)[nH]n1.Cl`, the “Percent Effect” value was -27.86%.
With `Cc1cc(C)n(-c2cccc(C(=O)Nc3n[nH]c(C4CCCO4)n3)c2)n1` (stereo not drawn) the “Percent Effect” value was -55.68%.
For `CC(C)(O)CCc1cccc(C(=O)NCc2cnn3cccnc23)c1`, the “Percent Effect” value was -126.6%.
With `Cc1ccc2cccc(S(=O)(=O)N(C)CC3CCN(C)CC3)c2n1` the “Percent Effect” value was 56.89%.
For `Cc1nc(CN2CCCC(NCc3ccc4ccccc4c3)C2)no1` (stereo not drawn), the “Percent Effect” value was -12.45%.
`COCCCn1ccc(NC(=O)NCCCn2ccnc2)n1` was tested, and the “Percent Effect” value was -63.56%.
For `O=C(NCc1nnc2n1CCCC2)c1cn(-c2ccccc2)nn1`, the “Percent Effect” value was -72.42%.
`OC1(CNCc2ccc(F)c(C(F)(F)F)c2)CCSCC1` was tested, and the “Percent Effect” value was 54.72%.
In the case of `O=c1[nH]nc2c(S(=O)(=O)N3CCCCC3)cccn12`, the “Percent Effect” value is reported as -53.1%.
In the case of `Cc1ncccc1CNCC1CCN(CC(O)c2ccccc2)CC1` (stereo not drawn), the “Percent Effect” value is reported as 29.35%.
With `CCO[C@H]1CC[C@H]2[C@H]1OCCN2C(=O)CC1=CCCCC1` the “Percent Effect” value was -84.2%.
With `CC[C@H]1CN(C(=O)CCn2c(C)cccc2=O)CC[C@@]1(C)O` the “Percent Effect” value was -150.9%.
With `CS(=O)(=O)N1CCC2(CCN(C(=O)c3cccnc3)CC2)C1.O=C(O)C(F)(F)F` the “Percent Effect” value was -35.24%.
`Cc1nc(C)n(CC2CCCN2Cc2nc(N)c3ccccc3n2)n1` (stereo not drawn) was tested, and the “Percent Effect” value was -104.3%.
For `CCc1c(C)nc2ccccc2c1N1CCC(C(=O)NC)CC1`, the “Percent Effect” value was 51%.
For `COCCN1CCC(CNC(=O)Nc2ccc(F)c(Cl)c2)C1` (stereo not drawn), the “Percent Effect” value was -33.14%.
In the case of `O=C(NC[C@H]1OC[C@@H](NC2CCC2)[C@@H]1O)Nc1ccccc1`, the “Percent Effect” value is reported as -143.1%.
For `OC(COCc1cccs1)Cn1cc(Cl)cn1` (stereo not drawn), the “Percent Effect” value was -34.56%.
With `COCCN(Cc1ccccc1)C(=O)c1csc(-c2nnc[nH]2)n1` the “Percent Effect” value was -56.87%.
With `CN(Cc1cncnc1)[C@H]1CN(C(=O)c2ccc[nH]2)[C@@H]2CCCO[C@@H]21` the “Percent Effect” value was -58.36%.
For `CC(c1ccc(F)c(F)c1)N1CCN(Cc2nccn2C)CC1` (stereo not drawn), the “Percent Effect” value was -18.79%.
For `CCc1nc2n(n1)CC(NCc1cc(OC)c3c(c1)OCCO3)CC2` (stereo not drawn), the “Percent Effect” value was -60.23%.
For `CSCC(=O)NC1(c2cccc(Cl)c2)CC1`, the “Percent Effect” value was -138.1%.
`CCC1CN(CC(=O)NCCN2CCCCC2)c2ccccc2S1` (stereo not drawn) was tested, and the “Percent Effect” value was 71.16%.
For `O=C(NCc1cc[nH]n1)N1CCN(c2ncccn2)CC1`, the “Percent Effect” value was -98.04%.
`CCn1ncc2c1CCCC2NCC1=Cc2ccccc2OC1` (stereo not drawn) was tested, and the “Percent Effect” value was -139.8%.
For `CC(C)Cc1nc(OCC(=O)O)c(C#N)c2c1CCCC2`, the “Percent Effect” value was -37.32%.
For `O=C(O)C(F)(F)F.c1cnc(N2CCCC3(CCN(CC4CCOC4)CC3)C2)nc1` (stereo not drawn), the “Percent Effect” value was 55.15%.
With `CCn1nccc1CNc1[nH]cnc2nncc1-2` the “Percent Effect” value was -100.3%.
With `CC(Cn1cccn1)NC(=O)N1CCN(Cc2cccnc2)CC1` (stereo not drawn) the “Percent Effect” value was -145.3%.
For `CCn1c(N)nc2cc(C(=O)NCCc3ccccc3F)cnc21`, the “Percent Effect” value was -271.4%.
With `Cc1csc(C(=O)NCCn2nc(-n3cncn3)ccc2=O)c1` the “Percent Effect” value was -119.2%.
For `Oc1ccc(N2CCC(Cc3ccccc3)CC2)nn1`, the “Percent Effect” value was -73.68%.
In the case of `CN(C)Cc1nc(-n2cnc(C(=O)NC3CCCC3)c2)n2ccccc12`, the “Percent Effect” value is reported as 8.682%.
With `COc1cccc(C2CCCN2C(=O)NCCCn2cccn2)c1` (stereo not drawn) the “Percent Effect” value was -100.5%.
`COC(=O)[C@@H]1Cc2[nH]cnc2CN1Cc1cc2ccccc2o1` was tested, and the “Percent Effect” value was -36.16%.
`COc1ccccc1CC(C)CC(=O)NC(C)C` (stereo not drawn) was tested, and the “Percent Effect” value was -116.6%.
In the case of `CCCN1CCC(NCc2ccncc2)CC1`, the “Percent Effect” value is reported as -53.14%.
In the case of `Cc1oc(-c2cccc(F)c2F)nc1CN(C)CCO`, the “Percent Effect” value is reported as -89.89%.
With `COc1ccc(S(=O)(=O)N2C[C@@H]3CN(C)CCO[C@@H]3C2)cc1` the “Percent Effect” value was 58.7%.
With `COCC(=O)N1CCCC1c1csc(Nc2cnccn2)n1` (stereo not drawn) the “Percent Effect” value was -55%.
For `FC(F)(F)c1ccnc(N2C[C@H]3CCN(c4cccnc4)C[C@H]3C2)n1.O=C(O)C(F)(F)F`, the “Percent Effect” value was -4.152%.
`Cc1ncsc1-c1nnc(C2CCN(Cc3ccc(Cl)cc3)CC2)o1` was tested, and the “Percent Effect” value was -44.81%.
`CN(Cc1cnc(N)nc1)CC1CCCN(CCc2ccc(Cl)cc2)C1` (stereo not drawn) was tested, and the “Percent Effect” value was -42.11%.
With `COc1ccc(Cn2cc(C(=O)N(C)Cc3ccon3)nn2)cc1` the “Percent Effect” value was -118.5%.
For `CC(C)(N)CNS(=O)(=O)Cc1cccc2cccnc12.Cl`, the “Percent Effect” value was -113.8%.
With `CCN1CCC2(CC1)CN(C(=O)c1cccnc1)c1ccc(Cl)cc12.O=C(O)C(F)(F)F.O=C(O)C(F)(F)F` the “Percent Effect” value was 9.219%.
`Cc1cccnc1CC(C)Nc1ncc(C)c(N(C)C)n1` (stereo not drawn) was tested, and the “Percent Effect” value was 44.79%.
For `Cc1ccc(C2CN(CCS(C)(=O)=O)CCO2)c(C)c1` (stereo not drawn), the “Percent Effect” value was -57.06%.
For `Cn1ccnc1NC[C@@H]1CCC[C@@H]2CN(Cc3cccnc3)C[C@@H]21.O=C(O)C(F)(F)F`, the “Percent Effect” value was -26.47%.
For `N#Cc1c(SCCN2CCOCC2)sc2c(O)cc(O)nc12`, the “Percent Effect” value was 20.53%.
In the case of `CC(C)c1nccc(-c2nccn2CCS(C)(=O)=O)n1`, the “Percent Effect” value is reported as -2.25%.
`NC(=O)c1ccc(N2CCCCC2)c(NC(=O)c2cc(Br)ccc2F)c1` was tested, and the “Percent Effect” value was -77.22%.
